Screens deposited in PubChem by several laboratories.
Only some compounds are listed: those with a hit (about 3.8% of all), similar ones and a draw of the others.
NTR1 ag = agonists of human NTR1, primary screen, imaging, U2OS cells, beta-arrestin-GFP, high content; actives 0.17% (n = 330,000); Neurotensin receptor type 1 (Homo sapiens), P30989; NTR1-U2OS beta-arrestin-GFP spot imaging, agonist mode; activation, % at 20 µM;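 active = activation at or above 40% of the spot to cytoplasm intensity ratio, with at least 20 cells analyzed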;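 note: 0% = DMSO without peptide and 100% = 100 nM NTR1 peptide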
Target sequence (P30989 whole entry, looked up): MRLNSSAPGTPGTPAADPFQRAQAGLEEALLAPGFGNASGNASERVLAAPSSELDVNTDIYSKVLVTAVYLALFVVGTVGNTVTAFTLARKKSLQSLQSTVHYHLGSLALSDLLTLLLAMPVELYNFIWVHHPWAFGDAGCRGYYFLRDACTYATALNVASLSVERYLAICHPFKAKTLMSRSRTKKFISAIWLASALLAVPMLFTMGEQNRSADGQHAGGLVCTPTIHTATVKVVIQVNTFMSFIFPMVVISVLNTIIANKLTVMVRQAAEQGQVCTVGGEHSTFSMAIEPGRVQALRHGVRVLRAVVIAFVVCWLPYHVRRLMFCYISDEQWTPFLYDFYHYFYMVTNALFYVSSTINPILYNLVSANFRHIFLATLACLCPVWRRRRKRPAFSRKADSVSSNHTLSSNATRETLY
Mdm2-MdmX inh = inhibitors of human Mdm2-MdmX association, primary screen, cell-based, luminescence, split luciferase, SaOS-2, uHTS. Protein Mdm4 (Homo sapiens) + E3 ubiquitin-protein ligase Mdm2 (Homo sapiens), …. SaOS-2 split-luciferase Mdm2/MdmX complementation. inhibition, % at 8 µM. actives 3% (n = 330,000). AID 485346, 2010;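 active = inhibition of at least 50% at 8 µM in the primary screen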
A1 inh = caspase 3/7 activation in MEF A1-2A-BIM cells, primary screen, A1 inhibitor project, cell-based, luminescence, HTS; Caspase-Glo 3/7 luminescence, 3 h; percent of clofoctol response, vehicle zero; caspase activation, % (concentration not given with the values); actives 0.066% (n = 330,000); AID 2462, 2010;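 active = over half of replicate activation scores above 10%, or exactly half above 10 with the replicate mean above 10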
Jurkat NFkB inh = inhibitors of induced NF-kB luciferase reporter, primary screen, TCR NF-kB activation inhibitor project, cell-based, luminescence, uHTS. Jurkat, PMA/ionomycin-induced NF-kB luciferase reporter. inhibition, % at 4 µM. actives 0.53% (n = 330,000). AID 435003, 2010; in the data active = inhibition above about 50%
Beta cell apopt = inhibitors of cytokine-induced beta cell apoptosis, primary screen, luminescence; AID 435005, 2010; INS-1E cytokine-induced death, ATP luminescence, 48 h; percent of positive-control rescue, neutral wells zero; protection from apoptosis, % (no concentration beside the values); actives 0.8% (n = 300,000);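 active = Every replicate reaches about 75%, or at least half do and their mean reaches it too, limit read from the data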;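 note: 0% = cytokine-treated negative control wells and 100% = positive control rescue; higher means more ATP so stronger rescue from cytokine killing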
697 NFkB inh = inhibitors of PMA/ionomycin-induced NF-kB reporter, 697 cells, primary screen, B-cell NF-kB inhibitor project, cell-based, luminescence, uHTS; 697 B-cell NF-kB luciferase reporter, 16 h; inhibition, % at 4 µM; actives 0.33% (n = 330,000); in the data active = inhibition above about 35%
Mdm2-MdmX conf = Mdm2-MdmX complex disruptors, retested hits, confirmation, luminescence, single concentration; shares compounds with Mdm2-MdmX inh; Mdm2-MdmX binding, luminescent assay; inhibition, % at 8 µM; actives 55% (n = 10,000); in the data active = inhibition above about 40%
Full FLuc ctr = full-length luciferase signal inhibition, confirmation, counter-screen for Mdm2/MdmX interaction inhibitor project, cell-based, single concentration, SaOS-2 | shares compounds with Mdm2-MdmX inh | SaOS-2 full-length luciferase counterscreen, luminescence | inhibition, % at 8 µM | actives 77% (n = 6,200);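 active = mean inhibition at 8 µM reaching about 37%, which flags the compound as non-specific, limit read from the data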;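 note: p53-null SaOS-2 cells with luciferase driven by a doxycycline-inducible promoter; compound on cells about two nights before reading with doxycycline added after day one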
Active calls of the source: *.

N#CC1=C(N)N2C(=C(C#N)C1c1ccc(Br)cc1)Nc1ccccc12 (centres undefined) was read as NTR1 ag 11.3, Mdm2-MdmX inh 96.4*, A1 inh -0.2, Jurkat NFkB inh -2.2, Beta cell apopt 109.0*, 697 NFkB inh 7.5, Mdm2-MdmX conf 95.3* and Full FLuc ctr 53.0*.
For Cc1ccc(Cc2c(C)c(C#N)c3[nH]c4ccccc4n3c2=O)cc1 the results were NTR1 ag 24.0, Mdm2-MdmX inh 65.4*, A1 inh 0.6, Jurkat NFkB inh 3.1, Beta cell apopt 76.8*, 697 NFkB inh -28.2, Mdm2-MdmX conf 54.8* and Full FLuc ctr 35.8.
Screening CC(O)CNCCNCc1c(OCc2ccccc2)ccc2ccccc12 (centres undefined) returned NTR1 ag -0.6, Mdm2-MdmX inh 31.1, A1 inh -1.9, Jurkat NFkB inh -10.7, Beta cell apopt 6.2 and 697 NFkB inh 8.1.
CCN(CC)c1nc(-c2ccccn2)nc(-c2ccccc2)c1C#N was read as NTR1 ag 0.4, Mdm2-MdmX inh 58.5*, A1 inh -0.9, Jurkat NFkB inh 4.3, 697 NFkB inh 8.9 and Mdm2-MdmX conf 37.5.
Cc1ccc(/C=C2\SC(=S)N(CCC(=O)NNC(=O)c3ccccc3O)C2=O)cc1 was read as NTR1 ag 5.0, Mdm2-MdmX inh 53.4*, A1 inh 0.3, Jurkat NFkB inh 15.6, 697 NFkB inh 13.2 and Mdm2-MdmX conf 16.6.
For O=C(Cc1ccc(Cl)cc1)Nc1nc2ccccc2[nH]1 the results were NTR1 ag 0.3, Mdm2-MdmX inh 18.1, A1 inh -0.2, Jurkat NFkB inh -14.2, Beta cell apopt 3.0 and 697 NFkB inh -21.7.
COc1ccc(NC(=O)c2sc(-c3ccccc3)nc2C)c(OC)c1 was read as NTR1 ag 7.2, Mdm2-MdmX inh -2.9, A1 inh 0.9, Jurkat NFkB inh -21.4, Beta cell apopt 4.6 and 697 NFkB inh -13.8.
`CN(Cc1ccco1)c1ncnc2ccc(-c3ccc4c(ccn4C)c3)cc12` gave NTR1 ag 0.9, Mdm2-MdmX inh 50.6*, A1 inh inconclusive, Jurkat NFkB inh 43.9, Beta cell apopt 20.0, 697 NFkB inh -26.7, Mdm2-MdmX conf 53.1* and Full FLuc ctr 65.8*.
`CCOC(=O)c1sc2nc(C)nc(NCc3ccccc3)c2c1C` gave NTR1 ag 2.2, Mdm2-MdmX inh 52.0*, A1 inh -1.4, Jurkat NFkB inh 31.5, Beta cell apopt -12.7, 697 NFkB inh -4.5, Mdm2-MdmX conf 25.8 and Full FLuc ctr 112.9*.
For Cc1cc[n+](C2=C([O-])c3ccccc3C(=O)/C2=N\S(=O)(=O)c2cccs2)cc1C the results were NTR1 ag -1.7, Mdm2-MdmX inh 36.7, A1 inh -1.6, Jurkat NFkB inh 6.4, Beta cell apopt -6.3 and 697 NFkB inh -7.2.
O=C(Oc1ccc(Cl)c2ccccc12)N1CCCCC1 was read as NTR1 ag 2.0, Mdm2-MdmX inh -17.8, A1 inh 0.6, Jurkat NFkB inh -31.8, Beta cell apopt -3.8 and 697 NFkB inh -48.0.
Cc1ccc(Cl)cc1NC(=O)c1cc2ccccc2cc1O was read as NTR1 ag 18.4, Mdm2-MdmX inh 92.7*, A1 inh -1.1, Jurkat NFkB inh 13.4, Beta cell apopt 103.8*, 697 NFkB inh -14.5, Mdm2-MdmX conf 96.5* and Full FLuc ctr 51.7*.
For CS(=O)(=O)c1ccccc1-c1nnc(NC(=O)Cc2ccccc2)o1 the results were NTR1 ag 0.2, Mdm2-MdmX inh -0.3, A1 inh -0.2, Jurkat NFkB inh -16.8 and 697 NFkB inh -20.3.
CC(C)C[C@H](NC(=O)c1nc[nH]c1C(=O)N[C@@H](CC(C)C)C(=O)OCc1ccccc1)C(=O)OCc1ccccc1 was read as NTR1 ag 24.1, Mdm2-MdmX inh 57.9*, A1 inh -0.4, Jurkat NFkB inh 10.1, Beta cell apopt -0.3, 697 NFkB inh 2.0 and Mdm2-MdmX conf -0.1.
`CS(=O)(=O)Nc1ccccc1C(=O)Nc1cc(Cl)cc(Cl)c1` gave NTR1 ag 2.4, Mdm2-MdmX inh 60.4*, A1 inh 1.8, Jurkat NFkB inh 5.2, Beta cell apopt 63.9, 697 NFkB inh 0.8, Mdm2-MdmX conf 92.2* and Full FLuc ctr 28.3.
`CSCCOC(=O)C1=C(C)NC(=O)NC1c1ccc2c(c1)OCO2` (centres undefined) gave NTR1 ag 0.7, Mdm2-MdmX inh 7.9, A1 inh 1.2, Jurkat NFkB inh -7.4, Beta cell apopt -3.0 and 697 NFkB inh -12.4.
O=C(c1ccc(Br)o1)N1CCN(c2ccc3nnc(-c4ccccc4)n3n2)CC1 was read as NTR1 ag 4.9, Mdm2-MdmX inh 57.9*, A1 inh -0.6, Jurkat NFkB inh -16.8, Beta cell apopt 2.0, 697 NFkB inh -98.3 and Mdm2-MdmX conf -4.4.
`O=C(N/N=C/c1ccccc1O)c1cccc(C(F)(F)F)c1` gave NTR1 ag 0.0, Mdm2-MdmX inh 69.0*, A1 inh 0.3, Jurkat NFkB inh 41.6, Beta cell apopt inconclusive, 697 NFkB inh -1.0, Mdm2-MdmX conf 73.0* and Full FLuc ctr 35.8.
For Cc1[nH]n(-c2ccc(Br)cc2)c(=O)c1/C=N/NC(=O)c1ccccc1 the results were NTR1 ag 1.0, Mdm2-MdmX inh 52.6*, A1 inh -8.8, Jurkat NFkB inh -8.5, Beta cell apopt 104.2*, 697 NFkB inh -46.2, Mdm2-MdmX conf 51.7* and Full FLuc ctr 46.6*.
For Cc1ccc(C(=O)NCCN2C3=NC[C@H](Cc4ccc(O)cc4)N3C[C@H]2Cc2ccc(O)cc2)cc1Br the results were NTR1 ag -3.9, Mdm2-MdmX inh 2.5, A1 inh 0.6, Jurkat NFkB inh -14.3, Beta cell apopt -0.2 and 697 NFkB inh -20.5.
`CC(C)CC(=O)NC(c1cccs1)c1ccc2cccnc2c1O` (centres undefined) gave NTR1 ag 0.5, Mdm2-MdmX inh 71.5*, A1 inh 0.8, Jurkat NFkB inh 28.9, Beta cell apopt 109.8*, 697 NFkB inh -22.3, Mdm2-MdmX conf 84.7* and Full FLuc ctr 25.3.
For CCOCCCN(C(=O)c1snc(C(N)=O)c1N)C(C(=O)NC1CCCC1)c1ccc(OC)cc1 (centres undefined) the results were NTR1 ag 0.2, Mdm2-MdmX inh 10.2, A1 inh 0.1, Jurkat NFkB inh 6.1, Beta cell apopt 3.6 and 697 NFkB inh 5.0.
